# Compound activity deposited in PubChem BioAssay by National Center for Advancing Translational Sciences (NCATS).
# An excerpt weighted towards active compounds, which were near 11% of everything screened.
# HCV inh: HCV inhibition; Huh7.5.1 HCVcc-Cre infection, luciferase reporter, 44 h; Potency, µM (top dose mostly 41.8 µM), without a hit: top-dose activity change, negative = inhibition, hits mostly inhibitors; actives 3.4% (n = 340,000); AID 651820; further: on the % scale 0 is the no-effect control and ±100 the full control effect
#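 Infectious HCV cell culture screen: compound-treated cells (1,000/well, pre-plated 4 h) are infected with HCVcc-Cre at roughly 0.5 moi and grown 44 h. Infection is quantified by luciferase signal after 15 min substrate incubation at room temperature.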
# Vaccinia mCherry: vaccinia inhibition (mCherry reporter) | Vaccinia virus mCherry reporter infection, fluorescence | Potency, µM (top dose mostly 36.5 µM), inactives show at the highest dose activity change, negative = inhibition, usual class: inhibitors | actives 0.63% (n = 310,000); calls by dose curve; tested in A549 cells; further: on the % scale 0 is the no-effect control and ±100 the full control effect; nearly all actives have a fitted effect of over 35% in size
# NS1 function inh: influenza NS1 inhibition; Potency, µM (doses to about 46.1 µM), for inactives: at the highest dose activity, positive = more growth; actives 0.4% (n = 270,000); AID 2326; calls by dose curve; further: actives are rising curves; nearly all actives have a fitted effect of over 50% in size
#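 OD600 was taken as the measure of yeast growth restored by compound in an NS1-expressing S. cerevisiae strain. Cells had been washed out of glucose medium and diluted 1:100 into galactose -URA medium, pH 6.0.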
# Pf growth 96h: P. falciparum growth inhibition at 96 hours; P. falciparum luciferase reporter growth, 96 h; Potency, µM (titrated, usually from 28.7 µM), without a hit: at the top dose activity change, negative = inhibition, actives largely listed as inhibitors; AID 504834; actives 6.9% (n = 320,000); further: on the % scale 0 is the no-effect control and ±100 the full control effect
#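 Erythrocytes infected with luciferase-expressing P. falciparum were dispensed at 2% hematocrit and 0.05% parasitemia (final), then incubated with compounds 96 hours at 37 C in 5% CO2. Luminescence after detection reagent addition reported growth.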
# VACV Venus inh: vaccinia inhibition (Venus reporter). AID 720580. actives 0.46% (n = 330,000). Vaccinia virus Venus reporter expression, fluorescence. Potency, µM (top dose mostly 36.5 µM), for the others: at the top dose activity change, negative = inhibition, actives largely listed as inhibitors; calls by dose curve; tested in A549 cells; further: on the % scale 0 is the no-effect control and ±100 the full control effect; nearly all actives have a fitted effect of over 30% in size
# Pf growth 48h: P. falciparum growth inhibition at 48 hours (one generation) | P. falciparum luciferase growth in erythrocytes, 48 h | Potency, µM (titrated, usually from 28.7 µM), without a hit: top-dose activity change, negative = inhibition, usual class: inhibitors | actives 5.9% (n = 310,000) | AID 504832; further: on the % scale 0 is the no-effect control and ±100 the full control effect
#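 Here the parasites carry a stable luciferase gene and grow inside erythrocytes in Albumax-based RPMI medium with compound for one erythrocytic cycle. Activity is scored as loss of luminescent signal.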
# * hit, by the source's call; i = inactive; u = inconclusive; x = not tested or not shown; [ ] = remark or other dose. Unless noted, the call rests on the fitted dose curve; in most records, active means well fitted inhibition curve with a large enough effect; inconclusive means small, poorly fitted or top-dose-only effect, or another doubt; inactive means no such curve, though single readings can be large or run the other way. Potency means the concentration at half of the fitted maximal effect.
SMILES,HCV inh,Vaccinia mCherry,NS1 function inh,Pf growth 96h,VACV Venus inh,Pf growth 48h
CCOC(=O)C1CCN(C(=O)c2ccccc2)C(CC)C1=O (stereo not drawn),2%,-8%,x,x,-15%,x
CSCCC(NC(=O)COc1ccccc1)C(=O)N(C)CC(=O)Nc1ccc(Cl)cc1 (stereo not drawn),-22%,5%,x,u,-18%,u
O=C(Nc1ccc(Cl)cc1)OCc1cncs1,-25%,x,-2%,81%,u,42%
CC(Oc1ccc(NC(=O)c2ccco2)cc1)C(=O)N1c2ccccc2CC1C (stereo not drawn),-28%,u,-65%,5.2µM*,u,u
CC(=O)c1ccccc1NC(=O)c1ccc2c(c1)NC(=O)C(C)S2 (stereo not drawn),11µM*,2%,x,9%,0%,-5%
COc1ccccc1N1CCN(C(=O)c2cn(Cc3ccccc3)nc2-c2cccnc2)CC1,u,x,x,9.3µM*,x,u
O=C(NCCc1ccc(Cl)cc1)c1ccc(Cn2c(=O)c3cccn3c3cccnc32)cc1,x,-26%,x,x,-28%,x
CCCSc1ncc(Cl)c(C(=O)Nc2sc3c(c2C(N)=O)CCCC3)n1,x,0%,x,x,3%,x
O=c1cc(O)c2c(=O)n(Cc3ccccc3)c3ccccc3c2o1,u,i,x,u,-4%,8.3µM*
O=C(N/N=C/c1ccc2c(c1)OCO2)C(=O)Nc1ccccc1Cl,1%,x,14%,-29%,x,73%
COc1ccc(-c2sc(Nc3ccccc3)n[n+]2-c2ccccc2)cc1Br,6%,-18%,x,u,-4%,u
CC(C)(C)OC(=O)N(CCc1ccccc1)Cc1ccc(OCc2cccc(NC(=O)C3CC3)c2)cc1,13µM*,i,x,x,-26%,x
O=C(COC(=O)C1CCN(S(=O)(=O)c2ccc3c(c2)OCCO3)CC1)Nc1cccc2ccccc12,-5%,-6%,u,18%,-7%,19%
COc1ccc(/C=N/NC(=O)c2cc(-c3ccc4c(c3)OCO4)n[nH]2)cc1OC,u,-20%,9%,12µM*,-17%,u
O=C(O)c1ccc(-c2nc(-c3ccc(Cl)c(Cl)c3)cs2)cc1,11%,x,x,0%,x,40%
CC1(C(=O)NS(=O)(=O)c2ccc(Cl)cc2)CCN1C(=O)Cc1cc(F)ccc1F (stereo not drawn),x,0%,x,x,6%,x
CNC(=O)c1cc(Oc2ccc(NC(=O)Nc3ccc(Cl)c(C(F)(F)F)c3)cc2)ccn1,11µM*,u,x,49%,10µM*,u
Cc1nonc1NC(=O)OCCN1CCOC1=O,7%,-4%,4%,6.6µM*,-4%,u
CC(C)c1ccc(S(=O)(=O)N2CCN(C(=O)c3cccc(S(=O)(=O)N4CCOCC4)c3)CC2)cc1,-27%,x,x,x,x,x
Cc1c(Cc2ccccc2)c(=O)oc2cc(OCC(=O)c3ccccc3)ccc12,u,i,-3%,-28%,-1%,10%
CC(C)CCSc1nc(N)c(C#N)cc1C#N,u,x,-9%,-10%,x,12µM*
O=[N+]([O-])c1cccc(/C=N\N2CCN(c3ccc(Cl)cc3)CC2)c1,-12%,x,7%,8.3µM*,-12%,-6%
Cc1cccc(N2CC(C(=O)Nc3nnc(SCCN4CCOCC4)s3)CC2=O)c1 (stereo not drawn),-20%,-13%,-8%,u,-2%,-14%
Cc1ccc(Cn2c(C3CCCN3c3nc(-c4ccc(F)cc4)cs3)nc3cc(Cl)c(Cl)cc32)cc1 (stereo not drawn),10%,-11%,x,x,-7%,x
Cc1ccc(N(Cc2cc3ccccc3[nH]c2=O)C(=O)c2cccs2)cc1C,u,-13%,0%,u,-20%,12µM*
SMILES,HCV inh,Vaccinia mCherry,NS1 function inh,Pf growth 96h,VACV Venus inh,Pf growth 48h
CCOC(=O)N1CCN(c2ccc(S(=O)(=O)N(Cc3ccccc3)Cc3ccccc3)cn2)CC1,u,x,-36%,-29%,-10%,13µM*
O=C(Nc1ccc(S(=O)(=O)N2CCOCC2)cc1)c1ccc([N+](=O)[O-])o1,-22%,u,2%,u,18µM*,10µM*
[O-]/C(=C(\C(=S)Nc1cccc2ccccc12)[n+]1ccccc1)c1cccs1,-5%,2%,13%,u,2%,-15%
CS(=O)(=O)c1nc(S(=O)(=O)c2ccc(Cl)cc2)c(N2CCC3(CC2)OCCO3)s1,u,x,-12%,2.9µM*,x,-13%
O=C(N/N=C/c1cc(Br)c(Br)o1)c1cccnc1,6%,-27%,-4%,13µM*,-9%,-16%
CCC(C)c1ccc(NC(=O)COc2c(F)c(F)c(C(F)(F)F)c(F)c2F)cc1 (stereo not drawn),4%,i,-46%,2.1µM*,-14%,8%
CCOc1ccc(N2C(=O)CC(SC(=NC)Nc3ccc(F)cc3)C2=O)cc1 (stereo not drawn),3%,-21%,-12%,9.3µM*,-17%,u
COc1ccc(NC(=O)c2cn(CC(C)C)c(=O)c3cc(OC)c(OC)cc23)cc1Cl,x,-20%,x,x,-15%,x
Cc1ccn2c(Nc3ccc4c(c3)OCO4)c(-c3ccc(C)o3)nc2c1,x,-1%,x,x,-3%,x
CC1CCN(S(=O)(=O)c2ccc3c(c2)N(CC(=O)NC(C)C)C(=O)CS3)CC1,x,-9%,x,x,2%,x
Cc1cc(Cl)ccc1OCCCC(=O)NO,7.1µM*,i,-10%,x,-19%,u
CC(C)c1ccc(OCC(=O)Nc2ccc3oc(=O)ccc3c2)cc1,u,7%,-3%,3.3µM*,5%,-14%
CC(C)(C)NC(=O)C(=O)NNC(=O)c1cccc(Br)c1,-16%,-3%,x,2.1µM*,2%,64%
C[C@@H]1CN([C@H](C)CO)C(=O)c2cc(NC(=O)Cc3ccccc3)ccc2O[C@H]1CN(C)Cc1ccc(Oc2ccccc2)cc1,11µM*,u,x,x,u,x
O=C(O)CSCc1cnn(-c2ccccc2)c1-n1cccc1,x,-10%,-63%,410%,-19%,10µM*
COc1cc(C(=O)Nc2ccccc2C(=O)Nc2ccccn2)cc(OC)c1OC,u,x,-42%,u,x,u
CCOc1ccc(CNC(=O)c2ccc(NC(=O)C3=CSCCO3)cc2)cc1,5%,-11%[7.34 µM],3%,u,-1%[7.34 µM],0%
O=C(N/N=C/c1ccc2ncccc2c1)c1ccco1,-23%,-21%,x,234%,-11%,132%
Cc1cccc(NC(=O)c2cccc(S(=O)(=O)N(C)c3ccccc3)c2)n1,u,37%,x,13µM*,-15%,7.4µM*
